Values without a mark were called inactive. For some assays here: Results with a measured potency or affinity are listed apart. Calls of active or inactive are those of the source. Unless noted, how the calls were made is not given here.
Tests used:
[1] = antimalarial activity against Dd2 strain (AID 2302;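 active means growth inhibition above 50% at the single 2 µM test dose, taken to imply half-maximal potency below 2 µM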;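 further: 0% = DMSO untreated growth and 100% = chloroquine plus artemisinin killed control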); settings: P. falciparum Dd2 in RBCs, LDH growth readout, 72 h; at 2 µM; active compounds read high
[2] = human hepatoma cell viability loss – ATP luminescence, cytotoxicity control for P. falciparum antimalarial project, primary screen (AID 2303;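 active means inhibition above 50%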;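 further: 0% = DMSO wells and 100% = digitonin-killed cells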); settings: HepG2 viability, 24-48 h, at 10 µM, active compounds read high
[3] = target: L-lactate dehydrogenase (Plasmodium falciparum (isolate CDC / Honduras)) (UniProt Q27743); assay: PfLDH activity inhibition – cell lysate, 3D7 strain, counter-screen for P. falciparum growth inhibition project (AID 2304);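 further: 0% = vehicle and 100% = reference inhibitor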; settings: P. falciparum 3D7 crude extract, LDH APAD/NBT absorbance; at 2 µM; active compounds read high
[4] = inhibition of 3D7 malaria parasite growth – strain 3D7 (AID 2306);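 further: 0% = DMSO wells and 100% = chloroquine plus artemisinin control wells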; settings: P. falciparum 3D7 erythrocytic growth, LDH absorbance, 72 h; at 2 µM; active compounds read high
[5] = target: Calcium-dependent protein kinase 1 (Plasmodium falciparum (isolate 3D7)) (UniProt P62344); assay: PfCDPK1 kinase inhibitors, biochemical, TCAMS library (AID 1159585; cut-off not given, nearly all actives have IC50 up to about 0.98 µM;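 further: inhibitors leave more ATP so luminescence rises with inhibition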); settings: recombinant PfCDPK1, Kinase-Glo ATP depletion luminescence
[6] = target: Plasmodium falciparum protein kinase 6 (PK6, PF3D7_1337100) (UniProt Q8IDW1); assay: PfPK6 kinase inhibitors, biochemical, TCAMS library (AID 1159586); settings: recombinant PfPK6, Kinase-Glo ATP depletion luminescence
[7] = target: Protein kinase 7 (PK7), Plasmodium falciparum 3D7 (PF3D7_0213400) (UniProt Q7YTF7); assay: inhibition of Plasmodium PK7 catalytic activity – biochemical, TCAMS antimalarial set, Kinase-Glo luminescence (AID 1159587); settings: recombinant PfPK7, Kinase-Glo ATP depletion luminescence
[8] = target: Calcium-dependent protein kinase 4 (Plasmodium falciparum (isolate 3D7)) (UniProt Q8IBS5); assay: PfCDPK4 kinase inhibitors, biochemical, TCAMS library (AID 1159588; cut-off not given, nearly all actives have IC50 up to about 0.91 µM); settings: recombinant PfCDPK4, Kinase-Glo ATP depletion luminescence
Calcium-dependent protein kinase 4 (Plasmodium falciparum (isolate 3D7)), sequence (Q8IBS5 whole entry, looked up): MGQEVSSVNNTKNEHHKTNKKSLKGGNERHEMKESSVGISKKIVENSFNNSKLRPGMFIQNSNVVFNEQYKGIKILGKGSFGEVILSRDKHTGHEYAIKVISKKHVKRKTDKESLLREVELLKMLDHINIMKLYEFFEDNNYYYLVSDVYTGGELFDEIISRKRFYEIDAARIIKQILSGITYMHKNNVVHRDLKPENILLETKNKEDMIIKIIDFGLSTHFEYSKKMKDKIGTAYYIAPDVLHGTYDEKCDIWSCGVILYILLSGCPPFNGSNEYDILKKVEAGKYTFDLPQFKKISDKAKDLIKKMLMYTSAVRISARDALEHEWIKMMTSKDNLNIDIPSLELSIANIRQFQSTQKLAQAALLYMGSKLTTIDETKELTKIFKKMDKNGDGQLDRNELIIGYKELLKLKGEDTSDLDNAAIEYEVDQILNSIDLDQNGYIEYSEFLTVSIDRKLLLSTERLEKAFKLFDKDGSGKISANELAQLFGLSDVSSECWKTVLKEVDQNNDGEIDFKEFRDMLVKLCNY

Plasmodium falciparum protein kinase 6 (PK6, PF3D7_1337100), sequence (Q8IDW1 1-305): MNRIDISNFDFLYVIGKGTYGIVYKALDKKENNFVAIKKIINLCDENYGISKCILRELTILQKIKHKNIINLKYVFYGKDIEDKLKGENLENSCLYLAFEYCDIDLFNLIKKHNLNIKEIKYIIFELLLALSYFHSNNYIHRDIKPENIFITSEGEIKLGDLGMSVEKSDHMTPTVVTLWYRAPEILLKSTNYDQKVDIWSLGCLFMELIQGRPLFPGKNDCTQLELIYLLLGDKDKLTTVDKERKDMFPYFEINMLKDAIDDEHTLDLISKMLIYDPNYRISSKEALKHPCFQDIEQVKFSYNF
Protein kinase 7 (PK7), Plasmodium falciparum 3D7 (PF3D7_0213400), sequence (Q7YTF7 1-343): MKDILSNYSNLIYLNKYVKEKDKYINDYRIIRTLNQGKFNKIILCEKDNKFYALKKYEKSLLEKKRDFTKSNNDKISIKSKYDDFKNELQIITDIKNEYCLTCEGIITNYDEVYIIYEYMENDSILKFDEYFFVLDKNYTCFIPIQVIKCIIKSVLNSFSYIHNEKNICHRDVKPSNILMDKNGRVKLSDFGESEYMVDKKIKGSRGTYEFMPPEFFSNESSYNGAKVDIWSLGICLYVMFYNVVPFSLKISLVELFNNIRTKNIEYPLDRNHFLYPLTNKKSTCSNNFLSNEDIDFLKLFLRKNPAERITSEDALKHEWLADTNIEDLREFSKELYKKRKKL
L-lactate dehydrogenase (Plasmodium falciparum (isolate CDC / Honduras)), sequence (Q27743 whole entry, looked up): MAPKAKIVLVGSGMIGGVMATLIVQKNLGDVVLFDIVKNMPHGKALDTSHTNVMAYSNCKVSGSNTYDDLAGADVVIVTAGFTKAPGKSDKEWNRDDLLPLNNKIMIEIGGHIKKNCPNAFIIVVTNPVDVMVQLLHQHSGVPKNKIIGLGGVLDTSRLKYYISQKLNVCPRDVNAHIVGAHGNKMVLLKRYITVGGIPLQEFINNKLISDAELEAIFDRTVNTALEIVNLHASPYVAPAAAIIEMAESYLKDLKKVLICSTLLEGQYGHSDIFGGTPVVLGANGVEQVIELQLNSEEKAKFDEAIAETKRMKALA
Calcium-dependent protein kinase 1 (Plasmodium falciparum (isolate 3D7)), sequence (P62344 whole entry, looked up): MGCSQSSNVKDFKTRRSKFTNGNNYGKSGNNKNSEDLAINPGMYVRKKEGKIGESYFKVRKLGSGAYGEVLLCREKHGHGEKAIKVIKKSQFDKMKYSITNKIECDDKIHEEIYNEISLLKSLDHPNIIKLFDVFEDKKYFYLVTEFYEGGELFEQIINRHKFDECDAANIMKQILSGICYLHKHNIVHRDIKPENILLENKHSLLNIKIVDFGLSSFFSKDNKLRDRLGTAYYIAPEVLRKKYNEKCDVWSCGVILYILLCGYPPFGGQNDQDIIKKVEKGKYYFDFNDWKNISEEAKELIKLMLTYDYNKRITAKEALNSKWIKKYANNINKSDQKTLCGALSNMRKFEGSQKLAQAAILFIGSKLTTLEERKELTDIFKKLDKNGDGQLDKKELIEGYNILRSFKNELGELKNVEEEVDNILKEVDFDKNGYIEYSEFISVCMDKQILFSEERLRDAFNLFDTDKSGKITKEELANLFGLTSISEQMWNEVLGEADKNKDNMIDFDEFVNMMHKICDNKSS

## C/C=C1/CN2CC[C@H]1C[C@H]2[C@H](O)c1ccnc2ccc(OC)cc12
[1]
  growth inhibition: 45%
[2]
  inhibition: -16%
[3]
  inhibition: 0%
[4]
  growth inhibition: 99% (active)
[5]
  outcome: inactive
[6]
  outcome: inactive
[7]
  outcome: inactive
[8]
  outcome: inactive

## C=Cc1cc(OC)c2c(c1)c(=O)oc1c2cc(OC)c2c(O)ccc([C@H]3O[C@H]([C@@H](C)O)[C@H](O)[C@H]3O)c21
[1]
  growth inhibition: 41%
[2]
  inhibition: 33%
[3]
  inhibition: 0%
[4]
  growth inhibition: 95% (active)
[5]
  outcome: inactive
[6]
  outcome: inactive
[7]
  outcome: inactive
[8]
  outcome: inactive

## CC(Cc1ccc(NC(=O)CCNCc2ccccc2)cc1)NCCc1cccc(Cl)c1 (stereo unspecified)
[1]
  growth inhibition: 100% (active)
[2]
  inhibition: 101% (active)
[3]
  inhibition: 3%
[4]
  growth inhibition: 101% (active)
[5]
  outcome: inactive
[6]
  outcome: inactive
[7]
  outcome: inactive
[8]
  outcome: inactive

## N#Cc1ccc(N(CC(=O)NCCc2ccccc2)CC2CC2)c2ccccc12
[1]
  growth inhibition: 48%
[2]
  inhibition: 0%
[3]
  inhibition: -3%
[4]
  growth inhibition: 99% (active)
[5]
  outcome: inactive
[6]
  outcome: inactive
[7]
  outcome: inactive
[8]
  outcome: inactive

## CC(C)NC(=O)Cn1cc(C2CCN(CC3CCN(C(=O)/C=C/c4ccc(Cl)c(Cl)c4)CC3)CC2)c2ccccc21
[1]
  growth inhibition: 55% (active)
[2]
  inhibition: 31%
[3]
  inhibition: -2%
[4]
  growth inhibition: 97% (active)
[5]
  outcome: inactive
[6]
  outcome: inactive
[7]
  outcome: inactive
[8]
  outcome: inactive

## CC[C@H]1CN2CC[C@@H]1C[C@H]2[C@H](O)c1cc(-c2ccc(F)cc2)nc2ccc(O)cc12
[1]
  growth inhibition: 99% (active)
[2]
  inhibition: 25%
[3]
  inhibition: -2%
[4]
  growth inhibition: 99% (active)
[5]
  outcome: inactive
[6]
  outcome: inactive
[7]
  outcome: inactive
[8]
  outcome: inactive

## CC(Cc1ccc(OCCCCOc2ccccc2)cc1)NCCCN1CCOCC1 (stereo unspecified)
[1]
  growth inhibition: 78% (active)
[2]
  inhibition: 98% (active)
[3]
  inhibition: -2%
[4]
  growth inhibition: 98% (active)
[5]
  outcome: inactive
[6]
  outcome: inactive
[7]
  outcome: inactive
[8]
  outcome: inactive

## Cc1cc(N(C)C2CCN(C)CC2)nc(Nc2ccc(Cl)cc2)n1
[1]
  growth inhibition: 90% (active)
[2]
  inhibition: 15%
[3]
  inhibition: -6%
[4]
  growth inhibition: 98% (active)
[5]
  outcome: inactive
[6]
  outcome: inactive
[7]
  outcome: inactive
[8]
  outcome: inactive

## O=C(/C=C/c1ccsc1)NC1CCC(CN2CCC(c3c[nH]c4ccccc34)CC2)CC1 (stereo unspecified)
[1]
  growth inhibition: 20%
[2]
  inhibition: 29%
[3]
  inhibition: -1%
[4]
  growth inhibition: 82% (active)
[5]
  outcome: inactive
[6]
  outcome: inactive
[7]
  outcome: inactive
[8]
  outcome: inactive

## O=C(NC1CCC(CN2CCC(c3c[nH]c4ccccc34)CC2)CC1)c1cc(-c2ccccc2Cl)n(-c2cccc(Cl)c2)n1 (stereo unspecified)
[1]
  growth inhibition: 24%
[2]
  inhibition: 58% (active)
[3]
  inhibition: 4%
[4]
  growth inhibition: 95% (active)
[5]
  outcome: inactive
[6]
  outcome: inactive
[7]
  outcome: inactive
[8]
  outcome: inactive

## Oc1ccc(CN2CCN(CCOC(c3ccccc3)c3ccc(Cl)cc3)CC2)cc1Cl (stereo unspecified)
[1]
  growth inhibition: 97% (active)
[2]
  inhibition: 11%
[3]
  inhibition: -3%
[4]
  growth inhibition: 98% (active)
[5]
  outcome: inactive
[6]
  outcome: inactive
[7]
  outcome: inactive
[8]
  outcome: inactive

## Cn1nc(C(F)(F)F)cc1-c1ccc(C(=O)NC2CCC(CN3CCC(c4c[nH]c5ccccc45)CC3)CC2)s1 (stereo unspecified)
[1]
  growth inhibition: 97% (active)
[2]
  inhibition: 45%
[3]
  inhibition: -1%
[4]
  growth inhibition: 101% (active)
[5]
  outcome: inactive
[6]
  outcome: inactive
[7]
  outcome: inactive
[8]
  outcome: inactive

## CCOC(=O)c1c(C)n(C2CCCCCC2)c2cc(Br)c(O)cc12
[1]
  growth inhibition: 45%
[2]
  inhibition: -1%
[3]
  inhibition: -1%
[4]
  growth inhibition: 87% (active)
[5]
  outcome: inactive
[6]
  outcome: inactive
[7]
  outcome: inactive
[8]
  outcome: inactive

## COc1ccccc1CNCC(O)c1cc(C(F)(F)F)ccc1C(F)(F)F (stereo unspecified)
[1]
  growth inhibition: 95% (active)
[2]
  inhibition: 10%
[3]
  inhibition: 5%
[4]
  growth inhibition: 101% (active)
[5]
  outcome: inactive
[6]
  outcome: inactive
[7]
  outcome: inactive
[8]
  outcome: inactive

## Cc1[nH]c2cc(Cl)ccc2c1C1=CCN(CCN2CCOc3c(Br)cccc3C2=O)CC1
[1]
  growth inhibition: 58% (active)
[2]
  inhibition: 1%
[3]
  inhibition: 4%
[4]
  growth inhibition: 90% (active)
[5]
  outcome: inactive
[6]
  outcome: inactive
[7]
  outcome: inactive
[8]
  outcome: inactive

## OC(CNC1CCCCC1)c1ccc(Cl)c(Cl)c1 (stereo unspecified)
[1]
  growth inhibition: 96% (active)
[2]
  inhibition: 17%
[3]
  inhibition: -1%
[4]
  growth inhibition: 99% (active)
[5]
  outcome: inactive
[6]
  outcome: inactive
[7]
  outcome: inactive
[8]
  outcome: inactive

## CC[C@H]1CN2CC[C@H]1C[C@H]2[C@H](O)c1cc(-c2cccc(Cl)c2)nc2ccc(OC)cc12
[1]
  growth inhibition: 99% (active)
[2]
  inhibition: 16%
[3]
  inhibition: 6%
[4]
  growth inhibition: 98% (active)
[5]
  outcome: inactive
[6]
  outcome: inactive
[7]
  outcome: inactive
[8]
  outcome: inactive

## CC(C)c1ccc(C=CC(=O)NC2CCC(CN3CCC(c4c[nH]c5ccccc45)CC3)CC2)cc1 (stereo unspecified)
[1]
  growth inhibition: 85% (active)
[2]
  inhibition: 50% (active)
[3]
  inhibition: -3%
[4]
  growth inhibition: 101% (active)
[5]
  outcome: inactive
[6]
  outcome: inactive
[7]
  outcome: inactive
[8]
  outcome: inactive

## Cc1ccccc1C1=CCN(CCCN2c3ccccc3Sc3ccc(Cl)cc32)CC1
[1]
  growth inhibition: 30%
[2]
  inhibition: 14%
[3]
  inhibition: 5%
[4]
  growth inhibition: 90% (active)
[5]
  outcome: inactive
[6]
  outcome: inactive
[7]
  outcome: inactive
[8]
  outcome: inactive

## CC(=O)C1(c2ccccc2)CCN(CCC2(c3ccc(Cl)c(Cl)c3)CN(C(=O)CC(C)C)CCO2)CC1 (stereo unspecified)
[1]
  growth inhibition: 94% (active)
[2]
  inhibition: 7%
[3]
  inhibition: 0%
[4]
  growth inhibition: 92% (active)
[5]
  outcome: inactive
[6]
  outcome: inactive
[7]
  outcome: inactive
[8]
  outcome: inactive

## Cc1cc(C2CCCCN2C)ccc1-c1ccc(C(=O)N2CCc3cc4c(cc32)C2(CCN(C)CC2)CO4)cc1 (stereo unspecified)
[1]
  growth inhibition: 94% (active)
[2]
  inhibition: 37%
[3]
  inhibition: 1%
[4]
  growth inhibition: 95% (active)
[5]
  outcome: inactive
[6]
  outcome: inactive
[7]
  outcome: inactive
[8]
  outcome: inactive

## COc1ccc2nc(-c3ccc(F)cc3)cc([C@@H](O)[C@@H]3C[C@@H]4CCN3CC4C=NO)c2c1 (stereo partly specified)
[1]
  growth inhibition: 94% (active)
[2]
  inhibition: 14%
[3]
  inhibition: -2%
[4]
  growth inhibition: 100% (active)
[5]
  outcome: inactive
[6]
  outcome: inactive
[7]
  outcome: inactive
[8]
  outcome: inactive
